Assay results: PubChem BioAssay (Tox21)
Inconclusive results are not listed. Calls of active or inactive are those of the source. Unless noted, the call rests on the fitted dose curve; in most records, active means well fitted curve in the direction sought with a large enough effect in the repeat runs; inconclusive means weak or mixed curves; inactive means no such curve, though single readings can be large; an effect the other way counts as inactive or inconclusive.

What was measured:
[1] = qHTS assay to identify small molecule that activate the aryl hydrocarbon receptor (AhR) signaling pathway - cell viability counter screen (AID 743086);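 further: HepG2 liver cells carrying the AhR DRE luciferase reporter; series mostly up to about 70 µM; nearly all actives have a fitted effect of over 45% in size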
How it was run: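 Cytotoxicity counter screen: CellTiter-Fluor signal (30 min, 37 C) in 4000 HepG2 cells/well carrying the DRE-luciferase reporter, following 24 h compound exposure at 37 C.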

[2] = qHTS assay to identify small molecule antagonists of the peroxisome proliferator-activated receptor gamma (PPARg) signaling pathway - cell viability counter screen (AID 743194); further: nearly all actives have a fitted effect of over 55% in size
How it was run: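 Viability was measured as CellTiter-Glo luminescence in GeneBLAzer PPARg UAS-bla HEK293H cells. These cells had been exposed 17 h at 37 C to compounds together with rosiglitazone at 50 nM final, with the beta-lactamase readout taken in the same wells.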

[3] = qHTS assay for small molecule agonists of the antioxidant response element (ARE) signaling pathway (AID 743202; active means well fitted activation curve with a large enough effect in the signal ratio in the repeat runs, not every such curve was filed as active; the % refers to the signal ratio)
How it was run: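 After 16 hours of compound treatment at 37 C, HepG2 cells with a stably integrated ARE-driven beta-lactamase reporter were loaded 2 hours at room temperature with LiveBLAzer B/G FRET substrate and fluorescence intensity measured.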

[4] = qHTS assay for small molecule agonists of the antioxidant response element (ARE) signaling pathway - cell viability counter screen (AID 743203; calls by dose curve; further: nearly all actives have a fitted effect of over 55% in size)
How it was run: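 ATP content via CellTiter-Glo luminescence served as the viability measure. Cells: ARE-bla HepG2, 2,000 per well. Exposure: 16 hrs, 37C/5% CO2.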

[5] = qHTS assay for small molecule activators of the heat shock response signaling pathway (AID 743210; active means well fitted activation curve with a large enough effect in the signal ratio in the repeat runs, with a control signal flat, not every such curve was filed as active; the % refers to the signal ratio; further: series mostly up to about 63 µM)
How it was run: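 Compound exposure lasted 5 h at 37 C in HeLa cells carrying a heat-shock-element-driven beta-lactamase reporter. Read-out: fluorescence intensity after 2.5 h room-temperature loading with LiveBLAzer B/G FRET substrate.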

[6] = qHTS assay to identify small molecule agonists of the peroxisome proliferator-activated receptor delta (PPARd) signaling pathway - cell viability counter screen (AID 743211); further: nearly all actives have a fitted effect of over 55% in size
How it was run: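 PPARd-bla HEK293H cells (UAS-beta-lactamase reporter) were treated with compounds for 17 h at 37 C. Viability was then read in the same wells by CellTiter-Glo luminescence after 30 min at room temperature.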

[7] = target: Peroxisome proliferator-activated receptor delta (Homo sapiens) (UniProt Q03181); assay: qHTS assay to identify small molecule agonists of the peroxisome proliferator-activated receptor delta (PPARd) signaling pathway (AID 743212; calls by dose curve)
Peroxisome proliferator-activated receptor delta (Homo sapiens), sequence (Q03181 whole entry, looked up): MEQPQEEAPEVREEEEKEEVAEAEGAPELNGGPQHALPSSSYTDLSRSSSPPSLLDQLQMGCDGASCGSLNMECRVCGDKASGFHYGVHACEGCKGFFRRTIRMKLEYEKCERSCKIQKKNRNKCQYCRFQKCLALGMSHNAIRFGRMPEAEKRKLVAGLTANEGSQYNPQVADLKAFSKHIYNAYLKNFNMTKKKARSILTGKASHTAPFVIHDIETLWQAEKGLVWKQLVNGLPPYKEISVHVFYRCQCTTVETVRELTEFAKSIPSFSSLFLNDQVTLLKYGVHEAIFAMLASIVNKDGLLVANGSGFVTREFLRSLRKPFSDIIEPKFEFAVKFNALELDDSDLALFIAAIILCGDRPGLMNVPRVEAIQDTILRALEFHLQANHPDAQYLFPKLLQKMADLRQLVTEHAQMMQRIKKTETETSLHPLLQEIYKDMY
How it was run: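 Beta-lactamase reporter readout: a ratiometric FRET signal from the LiveBLAzer substrate after 2 h at room temperature. Compound exposure at 37 °C in PPARδ-bla HEK293H cells driven by an upstream activator sequence.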

[8] = target: Bile acid receptor (Homo sapiens) (UniProt Q96RI1); assay: qHTS assay to identify small molecule antagonists of the farnesoid-X-receptor (FXR) signaling pathway (AID 743217; active means well fitted inhibition curve with a large enough effect in the signal ratio in the repeat runs, not every such curve was filed as active; the % refers to the signal ratio)
Bile acid receptor (Homo sapiens), sequence (Q96RI1 whole entry, looked up): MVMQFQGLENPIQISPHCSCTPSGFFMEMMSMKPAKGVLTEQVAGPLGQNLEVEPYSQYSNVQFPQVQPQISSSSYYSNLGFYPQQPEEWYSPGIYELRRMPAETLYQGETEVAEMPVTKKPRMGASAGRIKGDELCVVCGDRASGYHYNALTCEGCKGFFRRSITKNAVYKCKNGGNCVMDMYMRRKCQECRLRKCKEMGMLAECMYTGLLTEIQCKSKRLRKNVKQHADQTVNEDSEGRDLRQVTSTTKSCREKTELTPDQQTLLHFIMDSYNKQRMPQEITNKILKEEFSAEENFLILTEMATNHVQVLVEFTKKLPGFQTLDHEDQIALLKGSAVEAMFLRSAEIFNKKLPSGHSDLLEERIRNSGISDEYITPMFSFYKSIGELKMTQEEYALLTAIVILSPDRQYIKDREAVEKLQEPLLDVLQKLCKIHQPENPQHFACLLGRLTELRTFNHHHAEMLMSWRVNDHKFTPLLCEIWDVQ
How it was run: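 Test compounds are pin-transferred onto FXR-bla HEK 293T cells, then chenodeoxycholic acid is added at 50 uM final. After 16 h at 37 °C, LiveBLAzer B/G substrate is applied for 2 h at room temperature and fluorescence read.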

[9] = qHTS assay to identify small molecule agonists of the farnesoid-X-receptor (FXR) signaling pathway - cell viability counter screen (AID 743218); further: nearly all actives have a fitted effect of over 45% in size
How it was run: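 Quantitative HTS counter screen measuring ATP-based viability via CellTiter-Glo luminescence in HEK 293T cells carrying a UAS-driven beta-lactamase reporter, after 16 h compound exposure at 37 C.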

[10] = target: Bile acid receptor (Homo sapiens) (UniProt Q96RI1); assay: qHTS assay to identify small molecule agonists of the farnesoid-X-receptor (FXR) signaling pathway (AID 743220; active means well fitted activation curve with a large enough effect in the signal ratio in the repeat runs, not every such curve was filed as active; the % refers to the signal ratio)
How it was run: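 FXR-UAS-bla HEK 293T cells carrying a UAS-driven beta-lactamase reporter were plated for 5 h at 37C/5% CO2, then exposed to DMSO-dissolved Tox21 10K compounds for 16 h at 37C. A LiveBLAzer B/G FRET substrate was loaded for 2 h at room temperature before fluorescence reading.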

[11] = qHTS assay to identify small molecule antagonists of the farnesoid-X-receptor (FXR) signaling pathway - cell viability counter screen (AID 743221; active means well fitted cell-killing curve with a large enough effect in the repeat runs, not every such curve was filed as active; further: nearly all actives have a fitted effect of over 50% in size)
How it was run: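 FXR-UAS-bla HEK 293T cells were treated with test compounds plus chenodeoxycholic acid (50 uM final) for 16 h at 37 C. Cell viability in the same wells was then read as CellTiter-Glo luminescence after 30 min at room temperature.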

[12] = target: Vitamin D3 receptor (Homo sapiens) (UniProt P11473); assay: qHTS assay to identify small molecule agonists of the vitamin D receptor (VDR) signaling pathway (AID 743222; calls by dose curve)
Vitamin D3 receptor (Homo sapiens), sequence (P11473 whole entry, looked up): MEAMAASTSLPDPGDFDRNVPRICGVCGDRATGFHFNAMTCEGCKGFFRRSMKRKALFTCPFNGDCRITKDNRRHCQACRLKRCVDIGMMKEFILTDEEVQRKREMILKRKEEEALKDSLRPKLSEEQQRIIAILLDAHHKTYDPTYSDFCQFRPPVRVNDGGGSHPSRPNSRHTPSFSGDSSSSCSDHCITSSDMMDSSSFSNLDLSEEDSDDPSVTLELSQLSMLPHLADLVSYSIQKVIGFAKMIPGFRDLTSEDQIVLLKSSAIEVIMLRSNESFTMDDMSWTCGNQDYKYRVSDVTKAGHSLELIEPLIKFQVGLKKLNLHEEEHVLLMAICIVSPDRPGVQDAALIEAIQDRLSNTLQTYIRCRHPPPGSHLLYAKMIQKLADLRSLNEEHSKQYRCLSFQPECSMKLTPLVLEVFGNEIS
How it was run: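 Tox21 cell reporter format: VDR-bla line, 16 h compound exposure in 5% CO2 at 37C, then fluorescence intensity after 2 h with LiveBLAzer B/G FRET substrate.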

[13] = target: Peroxisome proliferator-activated receptor gamma (Homo sapiens) (UniProt P37231); assay: qHTS assay to identify small molecule agonists of the peroxisome proliferator-activated receptor gamma (PPARg) signaling pathway (AID 743094; active means well fitted activation curve with a large enough effect in the signal ratio in the repeat runs, not every such curve was filed as active; the % refers to the signal ratio)
Peroxisome proliferator-activated receptor gamma (Homo sapiens), sequence (P37231 whole entry, looked up): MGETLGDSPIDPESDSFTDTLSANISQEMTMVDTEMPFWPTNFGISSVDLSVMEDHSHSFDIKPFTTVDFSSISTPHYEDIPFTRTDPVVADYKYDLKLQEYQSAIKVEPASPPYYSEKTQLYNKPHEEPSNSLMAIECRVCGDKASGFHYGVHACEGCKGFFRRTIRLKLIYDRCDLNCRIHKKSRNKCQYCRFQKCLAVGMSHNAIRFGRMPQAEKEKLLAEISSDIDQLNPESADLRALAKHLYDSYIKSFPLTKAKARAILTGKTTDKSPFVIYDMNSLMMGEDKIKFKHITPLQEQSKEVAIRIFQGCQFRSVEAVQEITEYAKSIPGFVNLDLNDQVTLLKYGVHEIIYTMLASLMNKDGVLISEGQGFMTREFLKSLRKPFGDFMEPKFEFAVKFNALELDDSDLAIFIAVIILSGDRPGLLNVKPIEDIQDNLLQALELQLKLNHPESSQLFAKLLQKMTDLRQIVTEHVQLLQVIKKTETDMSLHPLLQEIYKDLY
How it was run: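 Agonism was assessed in a beta-lactamase reporter system, HEK293H cells with a stably integrated UAS-bla construct under PPARg control; the 17 h treatment at 37C preceded a 1 h room-temperature FRET substrate read.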

[14] = target: Peroxisome proliferator-activated receptor gamma (Homo sapiens) (UniProt P37231); assay: qHTS assay to identify small molecule antagonists of the peroxisome proliferator-activated receptor gamma (PPARg) signaling pathway (AID 743191; calls by dose curve; further: series mostly up to about 63 µM; nearly all actives have a fitted effect of over 30% in size)
How it was run: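 Beta-lactamase reporter under UAS control in HEK293H PPARg-bla cells; compound treatment 17 h at 37C. Read-out: fluorescence intensity after 1 h room-temperature incubation with LiveBLAzer B/G FRET substrate.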

[15] = qHTS assay for small molecule activators of the heat shock response signaling pathway - cell viability counter screen (AID 743209); further: nearly all actives have a fitted effect of over 50% in size
How it was run: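 Compounds dissolved in DMSO were added to overnight-plated HSE-bla HeLa cells and left 5 h at 37 C. Cell viability was quantified by luminescence using CellTiter-Glo.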

[16] = target: Vitamin D3 receptor (Homo sapiens) (UniProt P11473); assay: qHTS assay to identify small molecule antagonists of the vitamin D receptor (VDR) signaling pathway (AID 743223; active means well fitted inhibition curve with a large enough effect in the signal ratio in the repeat runs, not every such curve was filed as active; the % refers to the signal ratio)
How it was run: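 VDR-bla cells were plated, incubated 4 h at 37C, then given compound and 1alpha,25-dihydroxyvitamin D3 (3 nM final). After 16 h at 37C, LiveBLAzer B/G FRET substrate was added for 2 h at room temperature and fluorescence read.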

[17] = qHTS assay to identify small molecule agonists of the vitamin D receptor (VDR) signaling pathway - cell viability counter screen (AID 743224); further: series mostly up to about 63 µM; nearly all actives have a fitted effect of over 50% in size
How it was run: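 CellTiter-Glo viability readout on VDR-bla cells, measured after 16 h of compound treatment at 37C in the same wells.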

[18] = qHTS assay to identify small molecule antagonists of the peroxisome proliferator-activated receptor delta (PPARd) signaling pathway - cell viability counter screen (AID 743213); further: nearly all actives have a fitted effect of over 50% in size
How it was run: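 Viability counter-screen, qHTS format: PPARd-bla HEK293H, L165041 300 nM final, 17 h compound exposure at 37 C, CellTiter-Glo luminescence after 30 min RT.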

[19] = target: Peroxisome proliferator-activated receptor delta (Homo sapiens) (UniProt Q03181); assay: qHTS assay to identify small molecule antagonists of the peroxisome proliferator-activated receptor delta (PPARd) signaling pathway (AID 743215; active means well fitted inhibition curve with a large enough effect in the signal ratio in the repeat runs, not every such curve was filed as active; the % refers to the signal ratio;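 further: cells stimulated with agonist L165041 at 300 nM final during compound exposure; series mostly up to about 62 µM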)
How it was run: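 Here, a reporter line (HEK293H, beta-lactamase under a UAS) measures PPARd signaling. Compounds are tested against agonist L165041 at 300 nM final concentration over 17 h at 37 C, with fluorescence read after substrate.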

Measured: Potency

CN(C)CCCCl
inactive: [1] | [2] | [3] | [4] | [5] | [6] | [7] | [8] | [9] | [10] | [11] | [12]

Cc1cc(-c2ccccc2)nnc1NCCN1CCOCC1
inactive: [13] | [14] | [2] | [3] | [4] | [15] | [5] | [6] | [7] | [9] | [11] | [12] | [16] | [17]

N#Cc1ccccc1O
inactive: [1] | [13] | [2] | [3] | [4] | [15] | [5] | [6] | [7] | [18] | [19] | [9] | [10] | [11] | [16] | [17]

CC(=O)C1C(=O)C=C(C)OC1=O (stereo unspecified)
inactive: [1] | [13] | [2] | [4] | [5] | [6] | [7] | [18] | [8] | [9] | [10] | [11] | [12] | [16]

O=C(CCCl)NCCc1ccccc1
inactive: [2] | [3] | [4] | [15] | [6] | [7] | [18] | [19] | [8] | [10] | [11] | [16] | [17]

OC1(c2ccc(Cl)cc2)CCNCC1
inactive: [14] | [2] | [3] | [4] | [15] | [5] | [6] | [7] | [18] | [19] | [9] | [10] | [11] | [12] | [16] | [17]

CC1=C(C(=O)O)N2C(=O)[C@@H](NC(=O)[C@H](N)c3ccccc3)[C@H]2SC1
inactive: [1] | [13] | [2] | [4] | [15] | [6] | [7] | [18] | [11] | [12]

CC(=O)OC(C)=O
inactive: [13] | [14] | [2] | [3] | [4] | [15] | [6] | [18] | [11] | [12] | [16] | [17]

COc1cc(/C=C/C(N)=O)cc(OC)c1OC
inactive: [3] | [4] | [15] | [5] | [6] | [7] | [18] | [19] | [9] | [10] | [11] | [12] | [17]

COc1cc2c(cc1OC)CN(C(=O)[C@H](C)N[C@@H](CCc1ccccc1)C(=O)O)[C@H](C(=O)O)C2
inactive: [2] | [3] | [4] | [15] | [5] | [6] | [7] | [18] | [19] | [9] | [11] | [17]

CCCCCc1cccc(=O)o1
inactive: [1] | [13] | [2] | [4] | [15] | [5] | [6] | [7] | [18] | [19] | [8] | [9] | [10] | [11] | [12]

CCN1CCCC1CN (stereo unspecified)
inactive: [14] | [4] | [6] | [7] | [18] | [19] | [11] | [16] | [17]

O=C(O)CONC(=O)c1ccccc1
inactive: [1] | [3] | [4] | [15] | [5] | [6] | [7] | [18] | [19] | [9] | [10] | [11] | [12] | [17]

N[C@@H](CSCCCO)C(=O)O
inactive: [1] | [13] | [2] | [3] | [4] | [15] | [5] | [6] | [18] | [19] | [9] | [11] | [12] | [17]

CCCc1ccc(O)cc1
inactive: [13] | [14] | [3] | [4] | [15] | [6] | [7] | [18] | [19] | [8] | [10] | [11] | [12] | [16] | [17]

CCC(=O)Oc1ccc2c(c1)CC[C@@H]1[C@@H]2CC[C@@]2(C)[C@H]1C[C@@H](OC(=O)CC)[C@@H]2OC(=O)CC
inactive: [14] | [2] | [3] | [4] | [15] | [6] | [18] | [8] | [9] | [10] | [11] | [17]
